Compound activity (PubChem BioAssay)
Hits are enriched below; roughly 1.9% of the tested compounds scored in any of these assays.
dFosB act-1: mouse delta FosB homodimer activation; P13346; purified delta FosB, TAMRA-CDK5 oligo fluorescence polarization; percent of positive-control signal above neutral wells; activation, % at 25 µM; hit rate 0.99% among 340,000; AID 493131;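 active = mean activation above about 17%, with every replicate also reaching it, limit read from the data, passing the limit was not always enough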
Efa HMGR inh: E. faecalis class II HMG-CoA reductase inhibition. purified E. faecalis HMGR, NADPH absorbance 340 nm kinetic. hit rate 0.41% among 190,000. inhibition, % at 10 µM. AID 1066;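 active = inhibition above a set limit, the median over all tested compounds plus 3 SD, cut at about 9.5% in these data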;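 note: enzyme runs in reverse so mevalonate oxidation gives rising NADPH absorbance; 0% = complete reaction with DMSO and 100% = background rate lacking mevalonate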
p47phox inh: blocks human p47phox regulatory protein of NADPH oxidases; P14598; p47phox/p22phox peptide binding, fluorescence polarization, 2 h; inhibition, % at 24.7 µM; hit rate 0.53% among 220,000; AID 1274;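 active = inhibition above about 30%, limit read from the data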;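 note: 0% = p47phox with labelled peptide and 100% = labelled peptide alone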
14-3-3 Bad PPI: disrupts binding of bovine 14-3-3 zeta to phospho-Bad peptide; TR-FRET 14-3-3zeta/Dy647-pBad peptide displacement, 1 h; P63103; inhibition, % at 21.7 µM; hit rate 0.71% among 220,000;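 active = inhibition above about 70%, limit read from the data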;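 note: 0% = full 14-3-3 plus peptide FRET controls and 100% = background without 14-3-3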
Target sequence (P63103 whole entry, looked up): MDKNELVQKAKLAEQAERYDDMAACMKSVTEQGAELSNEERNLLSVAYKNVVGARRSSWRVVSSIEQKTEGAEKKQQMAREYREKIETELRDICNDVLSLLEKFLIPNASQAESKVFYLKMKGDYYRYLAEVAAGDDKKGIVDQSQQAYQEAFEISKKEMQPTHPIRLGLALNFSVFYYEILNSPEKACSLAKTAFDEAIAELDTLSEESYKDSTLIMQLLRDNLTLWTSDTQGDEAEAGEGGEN
dFosB act-2: delta FosB (mouse) homodimer activation; purified delta FosB, TAMRA-CDK5 oligo fluorescence polarization; normalised: neutral wells 0, positive control 100; AID 588690; activation, % at 24.9 µM; shares compounds with dFosB act-1; 2,400 tested, under 10 active;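 active = highest replicate activation at or above 34% and every replicate reaching that threshold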;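 note: higher polarization means more probe DNA bound by delta FosB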
An asterisk follows results filed as active.

For COc1ccc(C2N=C(c3ccccc3)NC(c3ccccc3)=N2)cc1 the results were dFosB act-1 -1, Efa HMGR inh 0, p47phox inh -5 and 14-3-3 Bad PPI 7.
Screening CC(=O)Nc1ccc(-c2cc(-c3ccc(NC(C)=O)cc3)nc(-c3ccc(NC(C)=O)cc3)n2)cc1 returned dFosB act-1 54*, Efa HMGR inh -3, p47phox inh -25, 14-3-3 Bad PPI 10 and dFosB act-2 0.
`Cc1nn(CC(=O)Nc2ccncc2)c(C)c1[N+](=O)[O-]` gave dFosB act-1 -3, Efa HMGR inh -5, p47phox inh 6 and 14-3-3 Bad PPI -1.
CC(C)N1C(=O)NC2(c3ccccc3)N(C)C(=O)N(C)C12c1ccccc1 (stereo not drawn) was read as dFosB act-1 1, Efa HMGR inh -4, p47phox inh -3 and 14-3-3 Bad PPI 3.
`Cc1nn(Cc2ccccc2)c(Cl)c1/C=C/C(=O)OC(C(=O)NC(N)=O)C(C)C` (stereo not drawn) gave dFosB act-1 50*, Efa HMGR inh 1, p47phox inh -7, 14-3-3 Bad PPI -8 and dFosB act-2 -1.
`COCCN(CC1CCCN(C2Cc3ccccc3C2)C1)C(=O)c1ccc(C(C)=O)cc1` (stereo not drawn) gave dFosB act-1 -2.
O=C(NNC(=O)c1csc(N2CCOCC2)n1)c1ccc(Cl)nc1 was read as dFosB act-1 1.
O=S1(=O)CCN(OCc2ccc(Cl)cc2)CC1 was read as dFosB act-1 -4, Efa HMGR inh -1, p47phox inh 3 and 14-3-3 Bad PPI 4.
`Cn1cc(Cl)c(C(=O)N/N=C/c2ccc(OS(=O)(=O)c3ccccc3)cc2)n1` gave dFosB act-1 -13, Efa HMGR inh -8, p47phox inh -17 and 14-3-3 Bad PPI 10.
Screening O=C(Cn1c(O)c(N=NC(=O)c2ccncc2)c2ccccc21)Nc1ccccc1 returned p47phox inh -5 and 14-3-3 Bad PPI -4.
`O=C(Cn1cnc2ccccc21)c1ccccc1` gave dFosB act-1 2.
COc1ccc(/C=C/C(=O)NC(=S)Nc2ccccc2C(=O)NC2CCCCC2)cc1 was read as dFosB act-1 44*, Efa HMGR inh -2, p47phox inh -1, 14-3-3 Bad PPI 4 and dFosB act-2 -3.
Screening COc1ccc(CC(=O)N/N=C(\C)CC(=O)Nc2ccc3c(c2)OCCO3)cc1 returned dFosB act-1 -10.
`Oc1ccc(Cl)cc1-c1cc(-c2cccc(Br)c2)n[nH]1` gave dFosB act-1 46*, Efa HMGR inh -4, p47phox inh -15, 14-3-3 Bad PPI -3 and dFosB act-2 -1.
Cc1ccc(N(C)S(=O)(=O)c2ccc(-c3cc(C)no3)s2)cc1 was read as dFosB act-1 -3.
COc1ccc2cc3c(N)nn(C(=O)c4cccc(F)c4)c3nc2c1 was read as dFosB act-1 51*, p47phox inh -5, 14-3-3 Bad PPI 11 and dFosB act-2 -2.
`N#CC1=C(N)N2C(=C(C#N)C1c1cccc(Br)c1)Nc1ccccc12` (stereo not drawn) gave dFosB act-1 27*, Efa HMGR inh -6, p47phox inh -19, 14-3-3 Bad PPI 1 and dFosB act-2 -1.
For CCc1ccc2c(COC(=O)CNS(=O)(=O)c3ccc(NC(C)=O)cc3)cc(=O)oc2c1 the results were dFosB act-1 inconclusive, Efa HMGR inh -8, p47phox inh -12 and 14-3-3 Bad PPI 13.
O=C(CNC(=O)c1cccc(N2C(=O)c3ccccc3C2=O)c1)Nc1ccc(F)c(F)c1 was read as dFosB act-1 33* and dFosB act-2 1.
For COc1ccc(-c2nc(-c3ccc(NC(=O)c4ccncc4)cc3)no2)cc1OC the results were dFosB act-1 -13, Efa HMGR inh -5, p47phox inh -11 and 14-3-3 Bad PPI 3.
For CCc1ccc2oc(C(=O)NCC(c3ccc(OC)cc3)N3CCCCC3)c(C)c2c1 (stereo not drawn) the results were dFosB act-1 21* and dFosB act-2 0.
O=Nc1c2cc(-c3ccccc3)[nH]nc-2c2ccccc12 was read as dFosB act-1 6, Efa HMGR inh -3, p47phox inh 1 and 14-3-3 Bad PPI -16.
Screening O=C(NC(=S)Nc1ccc2oc(=O)ccc2c1)c1cccc(Cl)c1 returned dFosB act-1 88* and dFosB act-2 0.
`COC(=O)c1ccc(C(=O)Nc2ccc3c(c2)C(=O)NC3=O)cc1` gave dFosB act-1 86* and dFosB act-2 6.
